Source: PubChem BioAssay (NCATS)
Several values for one entry are separate records, joined by “and”; a condition that tells them apart may be missing. Identical values can stand only once. Inconclusive results are not listed. The source holds several records for some structures; these can differ, active in one and inactive in another. Activity calls are given as the source filed them. Unless noted, calls come from the whole dose curve; as a rule, active = well fitted curve in the direction sought with a large enough effect; inconclusive = small, poorly fitted or top-dose-only effect, or another doubt; inactive = no such curve, though single readings can be large; an effect the other way counts as inactive or inconclusive.

What was measured:
[1] = Primary qHTS for inhibitors of nuclear receptor binding SET domain protein 2 (NSD2) in an isogenic RCH-ACV NSD2 p.E1099K mutant (9B) (AID 1645876); note: nearly all actives have a fitted effect of over 70% in size
[2] = Primary qHTS for inhibitors of nuclear receptor binding SET domain protein 2 (NSD2) in an RCH-ACV wild type WT cells (2C) (AID 1645877); note: nearly all actives have a fitted effect of over 70% in size
[3] = target: N-terminal Xaa-Pro-Lys N-methyltransferase 1 (Homo sapiens) (UniProt Q9BV86); experiment: Confirmatory qHTS for Inhibitors of N-terminal methyltransferase 1 (NTMT1): MTaseGlo Assay (AID 1645874); note: nearly all actives have a fitted effect of over 65% in size
How it was run: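 Luminescent MTase-Glo read-out of SAH. 125 nM NTMT1, 100 uM SAM, 1 uM SPKRIA substrate, 30 min RT reaction after 15 min compound preincubation. Normalized to no-enzyme and DMSO controls; Hill fit.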

[4] = target: Catechol O-methyltransferase (Homo sapiens) (UniProt P21964); experiment: Confirmatory Screen for Target Class Profiling of Small Molecule Inhibitors of Methyltransferases (AID 1745852; calls by dose curve); conditions: MTase-Glo luminescence, SAH detection, recombinant enzyme; measured here: COMT max response; stronger effect = lower value
[5] = target: Guanidinoacetate N-methyltransferase (Homo sapiens) (UniProt Q14353); experiment: as above; conditions: MTase-Glo luminescence, SAH detection, recombinant enzyme; activity change, negative = inhibition: at 57.3 µM (top of the series) unless noted
Potency is the fitted concentration of half-maximal effect.

Catechol O-methyltransferase (Homo sapiens), sequence (P21964 whole entry, looked up): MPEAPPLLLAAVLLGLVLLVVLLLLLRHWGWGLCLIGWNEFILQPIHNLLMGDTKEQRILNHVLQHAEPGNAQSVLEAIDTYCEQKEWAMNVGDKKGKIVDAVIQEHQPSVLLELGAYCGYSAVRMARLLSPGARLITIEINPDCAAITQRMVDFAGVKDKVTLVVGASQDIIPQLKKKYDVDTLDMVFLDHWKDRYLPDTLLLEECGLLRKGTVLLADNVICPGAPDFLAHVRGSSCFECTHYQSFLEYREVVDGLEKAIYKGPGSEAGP
N-terminal Xaa-Pro-Lys N-methyltransferase 1 (Homo sapiens), sequence (Q9BV86 whole entry, looked up): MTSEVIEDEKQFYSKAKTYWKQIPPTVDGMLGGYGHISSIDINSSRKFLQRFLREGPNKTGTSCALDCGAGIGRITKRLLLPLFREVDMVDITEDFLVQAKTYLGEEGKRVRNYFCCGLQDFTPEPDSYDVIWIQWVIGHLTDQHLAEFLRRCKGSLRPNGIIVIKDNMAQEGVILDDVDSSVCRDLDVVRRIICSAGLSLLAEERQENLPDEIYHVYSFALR

Question: Which results are given for `CC(C)[C@H](CO)Nc1nc(Nc2ccc(C(=O)O)c(Cl)c2)c2ncn(C(C)C)c2n1`?
Answer: Potency [1]: inactive; Potency [2]: inactive

Question: Which Potency [1] does the source give for `O=c1c(O)c(-c2ccc(O)cc2)oc2cc(O)cc(O)c12` here?
Answer: 23.5 µM (active)

Question: Which Potency [1] does the source give for `CCCCCNC(=O)N1CCC(CN(Cc2ccc(Cl)cc2)Cc2ccc([N+](=O)[O-])s2)C1` (stereo not drawn) here?
Answer: inactive

Question: What about the Potency [2] of the same compound?
Answer: inactive

Question: For `CCn1c(C(=O)N(C2CC2)C2CC2)cc2c3c(ncn3C)c(Nc3cc(C)n(C)n3)nc21`, which Potency [1] is on record?
Answer: 11.5 µM (active) and 16.6 µM (active)

Question: With `COc1cc(NC(=O)c2ccc(-c3ccc(Cl)cc3)o2)cc(OC)c1` as the compound, how does the Potency [1] read?
Answer: inactive

Question: Which Potency [3] does the source give for `Cc1cccc(Nc2nc(-c3ccncc3)cs2)c1` here?
Answer: 2.82 µM (active)

Question: What about the Potency [1] of the same compound?
Answer: 10.3 µM (active) and 11.8 µM (active)

Question: What about the Potency [2] of the same compound?
Answer: 10.3 µM (active) and 13.2 µM (active)

Question: What about the activity [4] of the same compound?
Answer: -88.1%

Question: What about the Potency [5] of the same compound?
Answer: 13.6 µM (active)

Question: For `O=C1C[C@@H](c2ccc(O)cc2)Oc2cc(O)cc(O)c21`, which Potency [1] is on record?
Answer: inactive

Question: Which results are given for `O=C(Nc1c(Cl)cncc1Cl)c1ccc(OC(F)F)c(OCC2CC2)c1`?
Answer: Potency [1]: inactive; Potency [2]: inactive

Question: For `Cc1ccn(-c2ccc(-c3ncco3)cc2)c(=O)c1-c1ccc2nc(N)ncc2c1`, which Potency [1] is on record?
Answer: 5.9 µM (active)

Question: For `CN(C)Cc1cccc(N=C(c2ccccc2)c2c(O)[nH]c3cc(C(=O)N(C)C)ccc23)c1`, which Potency [1] is on record?
Answer: 16.6 µM (active)

Question: What about the Potency [2] of the same compound?
Answer: 14.8 µM (active)

Question: Which Potency [3] does the source give for `COc1cc2ncnc(Nc3ccc(F)c(Cl)c3)c2cc1OCCCN1CCOCC1` here?
Answer: 7.58 µM (active)

Question: And the Potency [1]?
Answer: 23.7 µM (active) and 20.6 µM (active) and inactive

Question: What about the Potency [2] of the same compound?
Answer: 10.6 µM (active) and 11.5 µM (active)

Question: What about the activity [4] of the same compound?
Answer: -74.8%

Question: And the Potency [5]?
Answer: 24.1 µM (active)
